This passage reports sensor-assay potency score (higher = more potent) results from the OligoGym collection.
Note: reference of the scale not given here.

One assay deals with FCHSD2. Description: pooled miR-30 sensor sort-seq; sequence = guide strand. As to conditions: shRNA.
For the sequence TTTAAGCTTCTCACTGTCCTTG, the sensor-assay potency score (higher = more potent) came out at 0.228.
On the same count and under the same terms, to TGCTTTAGCAGGTCCAACCGGG belongs -0.504; to TAGGAATAAACAACTTTGCAGG, -0.656; to TTCGGTATCTGCATTAAGCGAG, 0.0519.
The same measure, in the same setting: to TAACTTTACACTTGCCTTCTGT belongs -0.129; to TTTCTGATTCTAACTGTCGGCT, -0.5.
The same measure, in the same setting: to TAGCTTTGGAATTACACTCAGA belongs -0.799; to TTATCTTCAAACTCTTCGCCTT, -0.0794; to TTCTGTTCTAGCTCTGCTCGGC, -0.12.
Regarding TATCTTCAAACTCTTCGCCTTC, the sensor-assay potency score (higher = more potent) was -0.452.
For the sequence TTTAGCTAAATCTTTCACTGTC, the sensor-assay potency score (higher = more potent) stood at 1.33.
On the same count and under the same terms, to TTTTCTTGCAAAAACAGCTGAA belongs -0.0894.

In the next assay the target is FCRL4. Described as above. The settings on record: shRNA.
The sequence TTATCCTCTAGAAGTGTCCTGG came in with a sensor-assay potency score (higher = more potent) of 0.145.
In turn, TTCTCTGTTGCATAGAACTGAA registered a sensor-assay potency score (higher = more potent) of -0.545.
Same read-out and setting: to TGTTATTTGAACTTGCTTGTGG belongs 0.392; to TAGGCTGAGAGTCTGTAGCTTT, 0.173.
Still for that read-out and setting: to TTATTTTGAAATTTGATCTAAA belongs -0.106.
Still for that read-out and setting: to TTGCATAGAACTGAAATCCATT belongs -0.778; to TATTTGAACTTGCTTGTGGGAT, -0.378.
Take TACATCAACATACAACGACTGA: the sensor-assay potency score (higher = more potent) is -0.697.
In turn, TAGACAACTGAGACATCCTTAT showed a sensor-assay potency score (higher = more potent) of -0.682.
Consider TTATTTGAACTTGCTTGTGGGA, for which the sensor-assay potency score (higher = more potent) was -0.64.
Sequence TAGAGCTGATCTTTCCAGCTGA returned a sensor-assay potency score (higher = more potent) of 0.365.
On the same count and under the same terms, to TAGAACTGAAATCCATTGCAAG belongs -0.914.

The next assay concerns the target FER1L6. Described as above. As to conditions: shRNA.
TAAAATGACATCTTCAGTGTTC returned a sensor-assay potency score (higher = more potent) of 0.481.
On the same count and under the same terms, to TAACTTTTTCTTCTGCTGCTGA belongs 0.239; to TTAGTCAACAGTTTTGATCTTC, 0.643.
In turn, TTGCTTGCACAGACCAACCAGC returned a sensor-assay potency score (higher = more potent) of -0.415.
On the same count and under the same terms, to TTCTTCTGCTGTAACTAGGTGG belongs -0.362; to TTTGTCTCCATCCTGTTCGTTG, -0.562.
The same measure, in the same setting: to TTCTTCTATACTTTCTTCCAGG belongs -0.684.
The same measure, in the same setting: to TTTTTCTGGTACAATCTCCGGG belongs 0.00268; to TAGAGTCTCACATAGAATCTGG, -0.448.
Turning to TTTTCTGGTACAATCTCCGGGG, the sensor-assay potency score (higher = more potent) is 0.181.
On the same count and under the same terms, to TTGACTATCTTTCGCAGCCTTG belongs -0.891; to TAGCGAATCTGAAATATCGTGC, 0.395.

The target in a further assay is FEZ1. The description is as above. The settings on record: shRNA.
TCAAACTCCAGCTCGTCCCGGC had a sensor-assay potency score (higher = more potent) of 0.386.
Same read-out and setting: to TGAACCTCAATAAGCACCGTGA belongs -0.29; to TGAACCATAGAAACACTGGGGC, 0.345.
